The results in this text go back to the supplement of paper PMC9694430.
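Further: purified Escherichia coli-expressed rice kinase domain construct.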

For the first test, the system named is LOC_OS02G07810-cb001. Kind of test: thermal shift delta Tm vs DMSO control; higher = stronger stabilization (binding). The conditions noted are these: 12.5 µM; protein concentration 2 µM. Put shortly: (§1)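 Thermal shift values come from differential scanning fluorimetry on purified rice kinase domains made in E. coli, with melting temperatures obtained from Boltzmann fits. Samples of 19.5 μl held 2 μM kinase, 100 mM potassium phosphate pH 7.5, 150 mM NaCl, 10% glycerol, 5 × SYPRO Orange and compound in DMSO, and were heated from 25°C to 95°C at 0.05°C/s. Each shift is a triplicate mean relative to the DMSO-only protein sample.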
For the compound `O=C1NC(=O)C(=Cc2ccc(-c3ccc(F)cc3)o2)S1` (stereo in doubt), the “thermal shift delta Tm” value worked out at 1.67 °C.
As for `CONC(=O)c1ccccc1Nc1cc(Nc2cc(C)nn2C(C)C)ncc1Cl`, the “thermal shift delta Tm” value was -0.17 °C.
Same read-out and setting: the result for `O=C(O)c1ccc2c3c1cccc3c(=O)n1c3ccccc3nc21` reads 0.5 °C.
Regarding `OC1CCC(Oc2cccc3cnc(Nc4ccc5nc[nH]c5c4)nc23)CC1` (centres undefined), the “thermal shift delta Tm” value is -0.24 °C.
Still for that read-out and setting: for `CN1CCN(Cc2ccc(-c3cnc4[nH]cc(-c5ccc6[nH]ccc6c5)c4c3)cc2)CC1` the value was 1.34 °C; for `Cc1cc(N2CCOCC2)cc2[nH]c(-c3c(NC[C@@H](O)c4cccc(Cl)c4)cc[nH]c3=O)nc12`, 0.46 °C.
Same read-out and setting: the result for `S=C(NCc1ccc2c(c1)OCO2)N1CCN(c2ncnc3c2oc2ccccc23)CC1` [Amuvatinib (MP-470)] reads 1.04 °C; that for `COc1cc2c(N3CCN(C(=O)Nc4ccc(OC(C)C)cc4)CC3)ncnc2cc1OCCCN1CCCCC1` [Tandutinib (MLN518)], 0.79 °C.
Same read-out and setting: the result for `COc1cc(-c2cc(-c3ccc(N4CCNCC4)cc3)cnc2C)cc(OC)c1OC` reads 0.05 °C; that for `O=C(Nc1ccc(OC(F)(F)F)cc1)c1sccc1NCc1ccnc2ccccc12`, 1.03 °C; that for `Cc1nc2ccc(-n3ncc(C(=O)c4cc5ccccc5[nH]4)c3N)cc2[nH]1`, 0.91 °C.
Regarding `CC(C)n1ncnc1-c1cn2c(n1)-c1ccc(O[C@@H](C)C(N)=O)cc1OCC2`, the “thermal shift delta Tm” value is 1.33 °C.
For the compound `O=C(O)[C@]1(Cc2cccc(Nc3nccs3)n2)CC[C@@H](Oc2cccc(Cl)c2F)CC1`, the “thermal shift delta Tm” value came out at 0.53 °C.
With `O=C(O)CCC(=O)Nc1ccc(Br)cn1` [Bikinin], the “thermal shift delta Tm” value worked out at 0.66 °C.
On the same count and under the same terms, for `CCOc1cc2ncc(C#N)c(Nc3ccc(OCc4ccccn4)c(Cl)c3)c2cc1NC(=O)/C=C/CN(C)C` [Neratinib (HKI-272)] the value was 0.52 °C; for `O=C(Nc1cccc(C(F)(F)F)c1)c1cccc2cc(Oc3cc(CO)ncn3)ccc12`, 0.69 °C.
Consider `CC1(C)C=Cc2c(ccc3c2OC[C@@H](c2ccc(O)cc2O)C3)O1` [Glabridin], for which the “thermal shift delta Tm” value is -0.38 °C.
Still for that read-out and setting: the result for `COc1ccccc1-c1cc(Nc2cccc(CS(N)(=O)=O)c2)ncn1` reads 0.75 °C.
For the compound `Cc1ccc(C(=O)Nc2ccc(Oc3cc4cnn(C)c4cc3-c3cn[nH]c3)c(F)c2)c(=O)n1-c1ccc(F)cc1`, the “thermal shift delta Tm” value came out at 1.19 °C.
In the case of `CCS(=O)(=O)c1cccc(-c2cc(C(=O)NC3CCN(C)CC3)c(C)c3[nH]c4ncc(C)cc4c23)c1`, the “thermal shift delta Tm” value came to 0.49 °C.
The same measure, in the same setting: the result for `CCc1cncnc1N1CCN(Cc2nc3ccc(C(F)(F)F)cc3[nH]2)CC1` reads 0.73 °C.
For `Cc1ccc(NC(=O)c2ccc(CN3CCN(C)CC3)cc2)cc1Nc1nccc(-c2cccnc2)n1` [Imatinib (STI571)], the “thermal shift delta Tm” value turned out to be 0.18 °C.
Same read-out and setting: for `CCn1c(=O)c(-c2ccc(Cl)cc2Cl)cc2cnc(Nc3ccc(N4CCNCC4)c(F)c3)nc21` the value was 0.21 °C.
Turning to `COc1cc(N2CCN(C)CC2)ccc1Nc1ncc2c(n1)N(C)c1ccccc1C(=O)N2`, the “thermal shift delta Tm” value worked out at 0.41 °C.
On the same count and under the same terms, for `CCn1c(-c2nonc2N)nc2cnc(Oc3cccc(NC(=O)c4ccc(OCCN5CCOCC5)cc4)c3)cc21` the value was 0.95 °C; for `O=C1Cc2c([nH]c3ccc(Br)cc23)-c2ccccc2N1` [Kenpaullone], 1.24 °C.
Consider `COC(=O)Nc1ccc(-c2nc(N3CCOCC3)c3cnn(C4CCN(C(=O)OC)CC4)c3n2)cc1`, for which the “thermal shift delta Tm” value is 0.91 °C.
Consider `Nc1ncc(-c2ccnc(Nc3ccncc3)n2)c(CC2CC2)n1`, for which the “thermal shift delta Tm” value was 0.77 °C.
The same measure, in the same setting: for `C=CC(=O)Nc1ccc2ncnc(Nc3cccc(Br)c3)c2c1` the value was 0.8 °C.
The same measure, in the same setting: the result for `COc1nccc(-c2c(-c3ccc(F)cc3)ncn2C2CCC(O)CC2)n1` (centres undefined) reads 0.67 °C; that for `CC(C)Nc1cc(-c2c[nH]c(C(=O)N[C@H](CO)c3cccc(Cl)c3)c2)c(Cl)cn1`, 1.19 °C.
Take `CN1CCN(Cc2ccc(NC(=O)Nc3ccc(Oc4ccnc(N)n4)cc3)cc2C(F)(F)F)CC1`: the “thermal shift delta Tm” value worked out at 0.57 °C.
Still for that read-out and setting: the result for `O=C(NCCO)c1cccc(-c2cc(Nc3ccc(OC(F)(F)F)cc3)ncn2)c1` reads 0.33 °C.
Same read-out and setting: the result for `CC(C)(O)CNc1ncc(-c2ccnc(Nc3ccnc(Cl)c3)n2)c(CC2CC2)n1` reads 0.23 °C; that for `O=C1NC(=O)C(c2ccccc2[N+](=O)[O-])=C1Nc1ccc(O)c(Cl)c1`, 1.72 °C.
Still for that read-out and setting: the result for `CCOc1cc(N2CCC(O)CC2)ccc1Nc1ncc2c(n1)N(C)c1ccccc1C(=O)N2C` reads 0.39 °C; that for `COc1ccc(-c2ccc3ncc4c(c3c2)n(-c2ccc(N3CCNCC3)c(C(F)(F)F)c2)c(=O)n4C)cn1`, 1.67 °C.

The next test concerns LOC_OS02G08530-cb003. Described as above. The conditions noted are these: 12.5 µM; protein concentration 2 µM. In a few lines:
as §1
On to `O=C1NC(=O)C(=Cc2ccc(-c3ccc(F)cc3)o2)S1` (stereo in doubt), for which the “thermal shift delta Tm” value was 1.15 °C.
As to `CONC(=O)c1ccccc1Nc1cc(Nc2cc(C)nn2C(C)C)ncc1Cl`, the “thermal shift delta Tm” value was 1.79 °C.
Same read-out and setting: for `O=C(O)c1ccc2c3c1cccc3c(=O)n1c3ccccc3nc21` the value was 0.93 °C.
For `OC1CCC(Oc2cccc3cnc(Nc4ccc5nc[nH]c5c4)nc23)CC1` (centres undefined), the “thermal shift delta Tm” value is 4.55 °C.
Take `CN1CCN(Cc2ccc(-c3cnc4[nH]cc(-c5ccc6[nH]ccc6c5)c4c3)cc2)CC1`: the “thermal shift delta Tm” value is 5.47 °C.
Still for that read-out and setting: the result for `Cc1cc(N2CCOCC2)cc2[nH]c(-c3c(NC[C@@H](O)c4cccc(Cl)c4)cc[nH]c3=O)nc12` reads 4.03 °C; that for `S=C(NCc1ccc2c(c1)OCO2)N1CCN(c2ncnc3c2oc2ccccc23)CC1` [Amuvatinib (MP-470)], 1.09 °C.
The same measure, in the same setting: for `COc1cc2c(N3CCN(C(=O)Nc4ccc(OC(C)C)cc4)CC3)ncnc2cc1OCCCN1CCCCC1` [Tandutinib (MLN518)] the value was 0.33 °C.
With `COc1cc(-c2cc(-c3ccc(N4CCNCC4)cc3)cnc2C)cc(OC)c1OC`, the “thermal shift delta Tm” value turned out to be 0.49 °C.
On the same count and under the same terms, the result for `O=C(Nc1ccc(OC(F)(F)F)cc1)c1sccc1NCc1ccnc2ccccc12` reads 0.68 °C; that for `Cc1nc2ccc(-n3ncc(C(=O)c4cc5ccccc5[nH]4)c3N)cc2[nH]1`, 1.17 °C; that for `CC(C)n1ncnc1-c1cn2c(n1)-c1ccc(O[C@@H](C)C(N)=O)cc1OCC2`, 0.19 °C.
Still for that read-out and setting: for `O=C(O)[C@]1(Cc2cccc(Nc3nccs3)n2)CC[C@@H](Oc2cccc(Cl)c2F)CC1` the value was 5.62 °C; for `O=C(O)CCC(=O)Nc1ccc(Br)cn1` [Bikinin], 0.69 °C.
Same read-out and setting: the result for `CCOc1cc2ncc(C#N)c(Nc3ccc(OCc4ccccn4)c(Cl)c3)c2cc1NC(=O)/C=C/CN(C)C` [Neratinib (HKI-272)] reads 1 °C; that for `O=C(Nc1cccc(C(F)(F)F)c1)c1cccc2cc(Oc3cc(CO)ncn3)ccc12`, 0.95 °C; that for `CC1(C)C=Cc2c(ccc3c2OC[C@@H](c2ccc(O)cc2O)C3)O1` [Glabridin], 0.24 °C.
`COc1ccccc1-c1cc(Nc2cccc(CS(N)(=O)=O)c2)ncn1`: the “thermal shift delta Tm” value stood at 1.15 °C.
Take `Cc1ccc(C(=O)Nc2ccc(Oc3cc4cnn(C)c4cc3-c3cn[nH]c3)c(F)c2)c(=O)n1-c1ccc(F)cc1`: the “thermal shift delta Tm” value came out at 1.25 °C.
The same measure, in the same setting: the result for `CCS(=O)(=O)c1cccc(-c2cc(C(=O)NC3CCN(C)CC3)c(C)c3[nH]c4ncc(C)cc4c23)c1` reads 4.38 °C; that for `CCc1cncnc1N1CCN(Cc2nc3ccc(C(F)(F)F)cc3[nH]2)CC1`, 0.49 °C.
As for `Cc1ccc(NC(=O)c2ccc(CN3CCN(C)CC3)cc2)cc1Nc1nccc(-c2cccnc2)n1` [Imatinib (STI571)], the “thermal shift delta Tm” value was found to be 1.39 °C.
On the same count and under the same terms, for `CCn1c(=O)c(-c2ccc(Cl)cc2Cl)cc2cnc(Nc3ccc(N4CCNCC4)c(F)c3)nc21` the value was 0.94 °C; for `COc1cc(N2CCN(C)CC2)ccc1Nc1ncc2c(n1)N(C)c1ccccc1C(=O)N2`, 0.62 °C; for `CCn1c(-c2nonc2N)nc2cnc(Oc3cccc(NC(=O)c4ccc(OCCN5CCOCC5)cc4)c3)cc21`, 1.19 °C.
In the case of `O=C1Cc2c([nH]c3ccc(Br)cc23)-c2ccccc2N1` [Kenpaullone], the “thermal shift delta Tm” value was 1.62 °C.
On the same count and under the same terms, the result for `COC(=O)Nc1ccc(-c2nc(N3CCOCC3)c3cnn(C4CCN(C(=O)OC)CC4)c3n2)cc1` reads 0.58 °C; that for `Nc1ncc(-c2ccnc(Nc3ccncc3)n2)c(CC2CC2)n1`, 0.52 °C.
Still for that read-out and setting: the result for `C=CC(=O)Nc1ccc2ncnc(Nc3cccc(Br)c3)c2c1` reads 0.61 °C; that for `COc1nccc(-c2c(-c3ccc(F)cc3)ncn2C2CCC(O)CC2)n1` (centres undefined), 0.39 °C; that for `CC(C)Nc1cc(-c2c[nH]c(C(=O)N[C@H](CO)c3cccc(Cl)c3)c2)c(Cl)cn1`, 1.18 °C.
`CN1CCN(Cc2ccc(NC(=O)Nc3ccc(Oc4ccnc(N)n4)cc3)cc2C(F)(F)F)CC1`: the “thermal shift delta Tm” value turned out to be 2.59 °C.
Turning to `O=C(NCCO)c1cccc(-c2cc(Nc3ccc(OC(F)(F)F)cc3)ncn2)c1`, the “thermal shift delta Tm” value came to 0.44 °C.
For `CC(C)(O)CNc1ncc(-c2ccnc(Nc3ccnc(Cl)c3)n2)c(CC2CC2)n1`, the “thermal shift delta Tm” value was 0.89 °C.
`O=C1NC(=O)C(c2ccccc2[N+](=O)[O-])=C1Nc1ccc(O)c(Cl)c1`: the “thermal shift delta Tm” value came out at 1.16 °C.
For `CCOc1cc(N2CCC(O)CC2)ccc1Nc1ncc2c(n1)N(C)c1ccccc1C(=O)N2C`, the “thermal shift delta Tm” value was 0.9 °C.
In the case of `COc1ccc(-c2ccc3ncc4c(c3c2)n(-c2ccc(N3CCNCC3)c(C(F)(F)F)c2)c(=O)n4C)cn1`, the “thermal shift delta Tm” value was 2.04 °C.
